Assay results from the supplement of paper PMC3334620.
In all, about 33,000 sequences were measured (“E-score (-0.5 to 0.5)”: median about -0.054, highest 2% from about 0.35 on). The entries come from a sample that favours the highest values as a whole.

Target: T1, Stb5 (UniProt P38699)
T1 sequence: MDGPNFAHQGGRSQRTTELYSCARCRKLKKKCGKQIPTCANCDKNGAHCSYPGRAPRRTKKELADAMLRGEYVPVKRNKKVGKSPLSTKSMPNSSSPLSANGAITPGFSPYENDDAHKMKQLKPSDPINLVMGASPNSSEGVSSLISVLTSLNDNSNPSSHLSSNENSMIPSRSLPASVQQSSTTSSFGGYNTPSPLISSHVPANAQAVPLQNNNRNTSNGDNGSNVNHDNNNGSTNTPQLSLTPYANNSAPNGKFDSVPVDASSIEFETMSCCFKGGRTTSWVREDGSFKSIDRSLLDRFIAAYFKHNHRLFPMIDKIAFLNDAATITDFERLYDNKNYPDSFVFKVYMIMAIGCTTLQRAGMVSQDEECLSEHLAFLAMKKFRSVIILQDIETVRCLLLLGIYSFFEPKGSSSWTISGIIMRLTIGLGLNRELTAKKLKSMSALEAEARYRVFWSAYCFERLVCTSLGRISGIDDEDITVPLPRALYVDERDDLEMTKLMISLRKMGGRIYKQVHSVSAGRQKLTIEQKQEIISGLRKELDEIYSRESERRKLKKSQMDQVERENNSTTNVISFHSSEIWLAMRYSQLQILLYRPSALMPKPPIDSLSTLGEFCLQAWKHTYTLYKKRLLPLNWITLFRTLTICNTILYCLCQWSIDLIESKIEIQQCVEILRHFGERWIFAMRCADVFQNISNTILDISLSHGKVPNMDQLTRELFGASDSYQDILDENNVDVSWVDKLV
Assay: PBM E-score (8-mer binding enrichment) (E-score (-0.5 to 0.5)); higher = stronger / more preferred TF binding
Details: protein concentration: 200 nM; construct: GST-full length
Description: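 Universal 'all 10-mer' protein binding microarrays (Agilent AMADID 015681) probed with GST-tagged S. cerevisiae TFs (full-length or DBD) made by in vitro transcription/translation (PURExpress), about 100-200 nM. Bound TF was detected with fluorescent anti-GST. Each ungapped 8-mer (which stands for itself and its reverse complement) is scored by the PBM enrichment score (E-score), a modified Wilcoxon-Mann-Whitney statistic from -0.5 to +0.5, computed with the Universal PBM Analysis Suite. Scale: above 0.35 generally sequence-specific binding.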

| Sequence | PBM E-score |
| --- | --- |
| CGTCGGAG | 0.343 |
| AGGGTGTA | -0.236 |
| ACCGCCGG | 0.414 |
| ACCCCGCT | 0.437 |
| CGCCAGGA | -0.17 |
| GAGCCTCC | -0.123 |
| CGGCCGGC | 0.284 |
| ACTTGACC | -0.0754 |
| CTTACTGA | -0.164 |
| ACGGCACC | 0.175 |
| TCGAAACA | -0.233 |
| CACTTGCG | -0.0879 |
| CGGGGTGA | 0.432 |
| CGCGTCAC | -0.194 |
| CGGTCGTA | 0.381 |
| CAAGAGGG | -0.306 |
| TGACGTCA | 0.158 |
| ATGATGCA | -0.187 |
| GACCGGAC | 0.387 |
| GGCATTCA | 0.0519 |
| ACAGTGAA | -0.147 |
| AGAGCAGA | -0.138 |

| Sequence | PBM E-score |
| --- | --- |
| CGGGCCGA | 0.327 |
| GAGTTTAC | 0.115 |
| CACGCCGA | 0.133 |
| CCGTCGGC | 0.377 |
| AGCCCGAG | 0.05 |
| AGAAAGAG | -0.102 |
| GTACCAAC | -0.00359 |
| CGGATTTC | 0.223 |
| CCACCTAA | -0.0966 |
| ATCTGGCC | 0.0703 |
| AACGTCCC | -0.0635 |
| ACCGGGTC | 0.19 |
| CGTCTAAA | -0.027 |
| CCCACAGC | -0.146 |
| CCAATTTA | 0.119 |
| CGGACCGC | 0.298 |
| CGGCGGCC | 0.242 |
| GAATGAAA | 0.0556 |
| AATAGCAG | -0.0777 |
| ACCACCGG | 0.406 |
| ACAGACCC | -0.00703 |
| AACCGGTC | 0.272 |

| Sequence | PBM E-score |
| --- | --- |
| CAATGGCC | 0.0847 |
| CCGGCGGA | 0.385 |
| GGACTTAA | 0.373 |
| ATAACGCC | 0.359 |
| ATAAACGA | 0.0369 |
| ACCCCGTG | 0.367 |
| AAGTGAAC | -0.129 |
| CTTAAACC | -0.0424 |
| AGTGCCTG | -0.17 |
| ATAAGACC | 0.397 |
| CGCCGACA | 0.354 |
| TATAGGCA | -0.262 |
| GACCCCCC | -0.259 |
| GTTACCGA | 0.197 |
| AAAGACCC | 0.0704 |
| ACACCGAT | 0.447 |
| CGCCGGAC | 0.396 |
| AAGTGCGC | 0.243 |
| AGGTAACA | -0.111 |
| ACCACCAT | -0.138 |
| ATGAAAGG | 0.0036 |
| GCGATTCA | 0.00506 |

| Sequence | PBM E-score |
| --- | --- |
| AGATGCGA | 0.0797 |
| AGACCCGA | 0.287 |
| ATGCTCCC | -0.0728 |
| CGGGGGCA | 0.275 |
| GCAAAAGA | -0.0404 |
| GGTTTGGA | 0.0254 |
| TGTGATAA | -0.171 |
| ATATGAAA | -0.119 |
| AGCGGTGA | 0.387 |
| AGGCCCAG | -0.226 |
| ATTATACG | 0.173 |
| GGGCTTAA | 0.391 |
| GGCGGTAC | 0.361 |
| GGGTATCA | -0.079 |
| CGTGTCCC | -0.0774 |
| CAGAGTGG | -0.19 |
| TGGACACA | -0.0717 |
| AGGGAGCG | -0.0929 |
| CAGTTCGG | 0.206 |
| ACCAGCCC | 0.211 |
